From PubChem BioAssay (NCI)
Compounds without any hit were thinned out: in the full panel of roughly 83,000, 20% have a hit.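 Cells were grown in 96-well plates and exposed to the test compound at a single concentration for 48 hours; results are reported as percent growth, with values below 10 considered active.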 Unmarked numbers belong to inactive results. Calls of active or inactive are those of the source.

How the values were obtained:
Test in all cases: NCI-60 one-dose screen, 48 h (100 = growth as untreated, 0 = no growth, -100 = all killed)
Conditions in all cases: 10 µM unless noted
NCI-H23 lung = tested on: NCI-H23 lung
NCI-H226 lung = tested on: NCI-H226 lung
NCI-H322M lung = tested on: NCI-H322M lung
HOP-62 NSCLC = tested on: HOP-62 NSCLC
NCI-H460 lung = tested on: NCI-H460 lung
HOP-92 NSCLC = tested on: HOP-92 NSCLC
NCI-H522 lung = tested on: NCI-H522 lung
A549/ATCC NSCLC = tested on: A549/ATCC NSCLC
786-0 renal = tested on: 786-0 renal
DU-145 prostate = tested on: DU-145 prostate
K-562 leukemia = tested on: K-562 leukemia
MALME-3M melanoma = tested on: MALME-3M melanoma
MDA-MB-231 breast = tested on: MDA-MB-231 breast
RXF 393 renal = tested on: RXF 393 renal
SF-268 CNS = tested on: SF-268 CNS
SF-295 CNS = tested on: SF-295 CNS
SF-539 CNS = tested on: SF-539 CNS
UACC-257 melanoma = tested on: UACC-257 melanoma
M14 melanoma = tested on: M14 melanoma

SMILES	growth (NCI-H23 lung)	growth (NCI-H226 lung)	growth (NCI-H322M lung)	growth (HOP-62 NSCLC)	growth (NCI-H460 lung)	growth (HOP-92 NSCLC)	growth (NCI-H522 lung)	growth (A549/ATCC NSCLC)	growth (786-0 renal)	growth (DU-145 prostate)	growth (K-562 leukemia)	growth (MALME-3M melanoma)	growth (MDA-MB-231 breast)	growth (RXF 393 renal)	growth (SF-268 CNS)	growth (SF-295 CNS)	growth (SF-539 CNS)	growth (UACC-257 melanoma)	growth (M14 melanoma)
O=C(Oc1ccc[nH]c1=O)c1cc([N+](=O)[O-])cc([N+](=O)[O-])c1	114%	104%	98.6%	97.2%	111%	146%	116%	77.3%	101%	123%	87.1%	156%	114%	83.3%	116%	113%	99.3%	19.7%	101%
CN1CCN(c2ccc3nc(/N=C/c4ccc5sc(-c6ccc([N+](=O)[O-])cc6)nc5c4)sc3c2)CC1	99.4%	97.9%	105%	120%	103%	111%	95%	98.6%	101%	106%	90.6%	96.7%	112%	129%	111%	96%	93.4%	101%	104%
Nc1ccn(C2OC(F)(CO)C(O)C2F)c(=O)n1 (centres undefined)	10.3%	89.4%	71.1%	17.3%	12.7%	53.3%	32.8%	21.8%	10.9%	24.6%	69%	57.4%	93.4%	82.4%	47.1%	55.2%	46.9%	62.6%	1.59% (active)
O=C(NCCOCCOCCOCCNC(=O)c1cc2c(o1)C(=O)c1ccccc1C2=O)NC12CC3CC(CC(C3)C1)C2	-45.7% (active)	-80.4% (active)	-59.5% (active)	-58% (active)	-71% (active)	43.5%	-27.7% (active)	-47.6% (active)	3.51% (active)	-96% (active)	7.09% (active)	-94.5% (active)	18.5%	-52.9% (active)	-5.16% (active)	-91.9% (active)	-63.5% (active)	-77% (active)	-40.2% (active)
N#Cc1c(N)n2c(nc1=Nc1ccc([N+](=O)[O-])cc1)sc1cc(Cl)ccc12	79%	88.4%	96%	102%	86.9%	57.6%	77%	106%	109%	107%	74.4%	90.6%	74.5%	114%	95.4%	-4.01% (active)	107%	109%	105%
N=C(N)c1ccc(-c2ccc(/C=C/c3ccccc3)s2)cc1	55.2%	84.7%	1% (active)	33.3%	-60.1% (active)	34.7%	20%	12.7%	-38.3% (active)	1.59% (active)	-27.7% (active)	61.2%	-51.5% (active)	39.2%	60.7%	-61.7% (active)	17.2%	105%	31.8%
COc1cc(C2C=C(c3cccc(NC(C)=O)c3)Nc3ncnn32)cc(OC)c1OC (centres undefined)	29.8%	43.5%	37%	62.6%	14.6%	68.9%	-3.09% (active)	45.5%	50.1%	2.4% (active)	23.6%	25.6%	16.4%	-28.3% (active)	36.9%	-58% (active)	-5.24% (active)	71.2%	20.4%
CCc1nc2ccccc2[nH]1	104%	99.7%	110%	105%	102%	99.7%	103%	107%	112%	125%	102%	122%	103%	113%	103%	119%	104%	102%	99.8%
CCOC(=O)c1c(C)[nH]c(C(=O)CCC(=O)OC)c1C	98.3%	95.8%	98.5%	98.7%	110%	84.6%	72.5%	93.3%	92.9%	100%	102%	98.7%	115%	112%	98.3%	91.8%	100%	112%	97.5%
Cn1cc(Nc2nccc(-c3ccc(N4CCCC4)c(C#N)c3)n2)cn1	63.3%	78.9%	52%	25.5%	8.94% (active)	67%	22%	22.6%	42.7%	55.7%	9.73% (active)	54.4%	63.9%	43.9%	45.9%	71.3%	43.8%	69.6%	17.2%
CNCCNc1nc2ccccc2c2c(=O)c3cc(F)ccc3oc12	64.8%	68%	43.8%	44.2%	55.8%	33.3%	58%	50.8%	53.1%	48.6%	56%	86.3%	39.2%	59.2%	58.2%	75.4%	58.9%	99.4%	86.8%
